TRHR PAM: qHTS for Small Molecule Agonists and Allosteric Enhancers of Human TRH Receptor: Primary Screen for Enhancers; TRHR cells, fluo-8 calcium fluorescence, EC20 TRH enhancement; enhancement, % at 2 µM; hit rate 0.66% among 360,000; AID 493056, 2011; in the data active means enhancement above about 30%
Target sequence (P34981 whole entry, looked up): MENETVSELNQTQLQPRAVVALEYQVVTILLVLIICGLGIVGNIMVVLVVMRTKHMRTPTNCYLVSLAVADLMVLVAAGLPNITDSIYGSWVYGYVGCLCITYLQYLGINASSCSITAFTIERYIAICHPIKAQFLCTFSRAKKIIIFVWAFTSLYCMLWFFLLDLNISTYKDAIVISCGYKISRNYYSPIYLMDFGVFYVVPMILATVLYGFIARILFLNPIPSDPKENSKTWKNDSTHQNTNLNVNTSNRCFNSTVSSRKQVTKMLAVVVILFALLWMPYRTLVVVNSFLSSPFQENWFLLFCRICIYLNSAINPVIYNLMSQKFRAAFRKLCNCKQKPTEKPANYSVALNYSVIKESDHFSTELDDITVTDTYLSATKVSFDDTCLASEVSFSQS
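Enhancer read-out: after compound pinning and an initial kinetic agonist-mode read, an EC20 of TRH (10 nM final) was injected and fluo-8 calcium signal (Ex 480/Em 530) followed at 1 s/cycle for 100 cycles in TRHR-expressing cells.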
TRHR ag: qHTS for Small Molecule Agonists and Allosteric Enhancers of Human TRH Receptor: Primary Screen for Agonists; Thyrotropin-releasing hormone receptor (Homo sapiens), P34981; TRHR cells, calcium flux fluo-8, FDSS agonist mode; activation, % at 2 µM; hit rate 0.18% among 360,000; AID 493084, 2011
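Agonist-mode FDSS calcium read (Ex 480/Em 530, 1 s cycles) in 1536-well TRHR cells with fluo-8 dye, after 10-cycle baseline and 23 nL compound addition; TRH at EC20 (10 nM final) added afterwards for the enhancer phase.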
D1 antagonist: Antagonist of Human D 1 Dopamine Receptor: qHTS. HEK293 TREx D1 cells, calcium flux, dopamine EC80; stronger effect = lower value. activity change, negative = inhibition, % at 10 µM. hit rate 3.2% among 360,000. AID 504652, 2011; in the data active means activity change below about -30%
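Calcium flux readout: force-coupled, inducible Hek293 Trex D1 line, cells induced overnight at 30 C with tetracycline, dye-loaded 30–90 min at RT. Antagonism scored against EC80 dopamine challenge given 180 s after compound.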
D1 potentiator: Potentiators of Human D1 Dopamine Receptor: qHTS; hit rate 0.036% among 360,000; AID 504651, 2011; D(1A) dopamine receptor (Homo sapiens), P21728; HEK293 TREx D1 cells, calcium flux, dopamine EC20 potentiation; potentiation, % at 10 µM; in the data active means potentiation above about 30%
D1 agonist: Allosteric Agonists of the Human D1 Dopamine Receptor: qHTS. HEK293 T-REx D1 cells, calcium flux, agonist mode. hit rate 1% among 360,000. activation, % at 2 µM. AID 504660, 2011. D(1A) dopamine receptor (Homo sapiens), P21728
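Tetracycline-induced HEK293 TREx D1 cells, force-coupled to calcium signalling, were dye-loaded with a no-wash calcium kit. Compound was pin-added after a 10 s baseline. Fluorescence was read kinetically at 1 cycle/s for 180 s, with calcium rises flagged as agonism.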
Each line names hits and unclear results; the compound was inactive in the other large screens; ! = a repeat was not active. Most compounds without a hit are left out; they make up all but 4.6% or so of the library. Unless noted, no stated cut-off is given here; in the data, active means activation above about 30%; inactive means the rest.

OCCNCCCCOc1cccc(Br)c1	none
N#Cc1c(Cl)nc(SCc2ccccc2)nc1-c1ccccc1	D1 antagonist -32
COc1ccccc1CNS(=O)(=O)CCNC(=O)c1ccccc1	D1 antagonist -30.0
O=C(NCc1ccco1)C(c1ccncc1)N(C(=O)Cn1nnc2ccccc21)c1ccccc1F (stereo unspecified)	none
COc1ccc(NC(=O)Cn2c(=O)n(Cc3ccccc3)c(=O)c3sc4ccccc4c32)cc1	TRHR PAM 35, D1 antagonist -30
CC1CCN(S(=O)(=O)c2ccc3c(c2)N(C)C(=O)CC(=O)N3C)CC1	D1 antagonist -36.8!
Cc1cccc(NC(=O)Nc2ccc3c(c2)CCC3)c1	D1 antagonist -30
Nc1nc(CSc2nnnn2-c2ccccc2)nc(N2CCCc3ccccc32)n1	none
COc1cc(/C=C(\C#N)C(=O)c2c[nH]c3ccccc23)cc(OC)c1O	D1 agonist 45
CC(C)C(=O)NC(C)C(c1cccs1)N1CCN(c2ccccc2)CC1 (stereo unspecified)	none
COc1ccc(C)cc1NC(=O)CN1CCN(c2ccccc2F)CC1	none
O=C(Nc1cc2c(cc1C(=O)c1ccccc1Cl)OCCO2)c1ccccc1	none
Cc1ccc(C(=O)N2CCc3cc(CNS(=O)(=O)c4cccs4)ccc32)cc1	none
O=C(NCc1ccc(Cl)cc1)c1ccc(CSCc2cccc(Cl)c2)o1	D1 agonist 39
Cc1ccccc1C(=O)Nc1ccc(C(=O)OCc2cc(=O)n3c4c(sc3n2)CCCC4)cc1	none
CCCCCCCCC(=O)N/N=C/c1ccccn1	none
COc1ccc(CCNC(=O)c2n[nH]c3ccccc23)cc1	none
CCOc1cccc2sc(N(CCCN(C)C)C(=O)c3ccc(S(=O)(=O)N(C)Cc4ccccc4)cc3)nc12	D1 antagonist -48.3, D1 agonist 42.0
CC(=O)N1CCN(S(=O)(=O)c2cccc(C(=O)NNC(=O)COc3ccc(F)cc3)c2)CC1	none
Cc1cccc(N2CCN(C(=O)c3cccc(N4C(=O)C5C6C=CC(C6)C5C4=O)c3)CC2C)c1 (stereo unspecified)	D1 antagonist -35
CCCCN(C(=O)c1ccc2c(c1)NC(=O)CS2)c1ccccc1	D1 antagonist -35.9 (no result: D1 potentiator)
N#CC1=C(N)Oc2cc(O)c(Cl)cc2C1c1ccccc1F (stereo unspecified)	TRHR ag 55.3, D1 agonist 165.6
CN1CCN(S(=O)(=O)c2cccc(S(=O)(=O)c3ccc(Cl)c(Cl)c3)c2)CC1	D1 antagonist -53
Cc1ccc(NC(=S)NCc2ccccc2)cc1S(=O)(=O)N1CCCCC1	D1 antagonist -35.0, D1 agonist 33.1
CCN(CC)c1sc(S(=O)(=O)c2ccccc2)nc1S(=O)(=O)c1ccc(C)cc1	none
O=C(Nc1ccccc1)c1cccc(S(=O)(=O)Nc2ccccn2)c1	none
Cc1c(C(=O)Nc2cccc(C(F)(F)F)c2)sc2nc3n(c(=O)c12)CCCC3	D1 agonist 36
S=C(NCc1ccc(Cl)cc1Cl)NC1CCCCC1	D1 antagonist -33, D1 agonist 30
COc1cc(/C=C/C(=O)N2CCCc3ccccc32)cc(OC)c1OC	D1 antagonist -32.6
CC(C)c1ccc(C(=O)Nc2cccc3cccnc23)cc1	none
O=C(O)c1ccccc1C(=O)c1ccc(Br)s1	D1 antagonist -34
COC(=O)c1[nH]c2ccc(Cl)cc2c1NC(=O)CCN1CCOCC1	D1 antagonist -38
O=C(C[n+]1cccc2ccccc21)c1ccc([N+](=O)[O-])cc1	none
COc1cc(/C=C(/C#N)c2nc3ccccc3c(=O)[nH]2)ccc1O	D1 agonist 34
CCOc1nc(NC(=O)NS(=O)(=O)c2ccccc2F)nc(-c2ccccc2)n1	D1 antagonist -31
O=c1c2c(-c3ccc(Cl)cc3)ccnc2[nH]n1-c1ccccc1	none

Compound activity deposited in PubChem by National Center for Advancing Translational Sciences (NCATS).
